# Compound activity: PubChem BioAssay, several laboratories
# MPTP inh: mitochondrial permeability transition pore inhibitors, primary screen, biochemical, isolated mouse mitochondria, absorbance; Ca2+ swelling absorbance, 30 min; inhibition, % at 10 µM; 360,000 tested, 1.4% active; AID 602449, 2012;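 active means inhibition of 50% or more, scaled per plate between neutral and stimulator controls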;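 further: 0% = DMSO wells given calcium and 100% = 1 mM EGTA wells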
# Mdm2 MdmX PPI: inhibitors of human Mdm2-MdmX association, primary screen, cell-based, luminescence, split luciferase, SaOS-2, uHTS; Protein Mdm4 (Homo sapiens) + E3 ubiquitin-protein ligase Mdm2 (Homo sapiens), …; SaOS-2 split-luciferase Mdm2/MdmX complementation; inhibition, % at 8 µM; 330,000 tested, 3% active;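 active means inhibition of at least 50% at 8 µM in the primary screen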
# Target sequence (O15151 whole entry, looked up): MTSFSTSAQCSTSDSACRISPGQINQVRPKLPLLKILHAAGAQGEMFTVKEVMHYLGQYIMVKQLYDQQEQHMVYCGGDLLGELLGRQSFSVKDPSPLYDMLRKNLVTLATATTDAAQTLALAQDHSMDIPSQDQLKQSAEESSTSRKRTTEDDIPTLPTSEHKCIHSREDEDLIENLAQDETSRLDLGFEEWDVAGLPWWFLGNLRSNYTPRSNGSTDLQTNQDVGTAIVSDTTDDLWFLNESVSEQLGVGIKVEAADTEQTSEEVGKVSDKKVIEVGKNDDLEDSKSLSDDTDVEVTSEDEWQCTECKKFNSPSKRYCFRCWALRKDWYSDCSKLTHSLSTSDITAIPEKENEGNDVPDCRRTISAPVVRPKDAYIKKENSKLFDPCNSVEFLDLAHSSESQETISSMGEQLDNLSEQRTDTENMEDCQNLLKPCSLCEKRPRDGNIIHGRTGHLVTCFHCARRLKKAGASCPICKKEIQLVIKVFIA
# Target sequence (Q00987 whole entry, looked up): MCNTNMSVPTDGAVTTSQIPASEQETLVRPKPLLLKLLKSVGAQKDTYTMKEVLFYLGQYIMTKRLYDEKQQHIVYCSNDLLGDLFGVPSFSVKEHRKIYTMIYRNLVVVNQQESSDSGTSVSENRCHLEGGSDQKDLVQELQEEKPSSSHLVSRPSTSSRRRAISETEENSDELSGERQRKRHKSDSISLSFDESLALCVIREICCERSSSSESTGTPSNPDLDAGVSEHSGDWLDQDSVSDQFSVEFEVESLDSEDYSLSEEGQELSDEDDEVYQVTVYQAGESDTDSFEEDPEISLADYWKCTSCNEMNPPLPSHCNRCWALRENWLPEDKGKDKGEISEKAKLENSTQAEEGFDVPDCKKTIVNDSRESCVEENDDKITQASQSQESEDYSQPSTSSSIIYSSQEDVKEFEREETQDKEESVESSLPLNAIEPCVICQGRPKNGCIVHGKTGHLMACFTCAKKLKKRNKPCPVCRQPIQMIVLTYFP
# CSC inhib: cancer stem cell viability inhibitors, primary screen, luminescence; cancer stem cell-like cells viability; inhibition, % at 7.5 µM; 300,000 tested, 1.1% active; in the data active means inhibition above about 75%; inconclusive means no clear call, values can overlap the other calls; tested in HMLE shEcad cells
# Beta cell apopt: inhibitors of cytokine-induced beta cell apoptosis, primary screen, luminescence; INS-1E cytokine-induced death, ATP luminescence, 48 h; percent of positive-control rescue, neutral wells zero; protection from apoptosis, % (no concentration beside the values); 300,000 tested, 0.8% active; AID 435005, 2010;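 active means Every replicate reaches about 75%, or at least half do and their mean reaches it too, limit read from the data; inconclusive means At least half of replicates reach the limit but their mean does not; inactive means Under half of replicates reach the limit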;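 further: 0% = cytokine-treated negative control wells and 100% = positive control rescue; higher means more ATP so stronger rescue from cytokine killing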
# NR3A LBD binder: binders of NR3A ligand-binding domain, primary screen, biophysical, differential scanning fluorimetry, uHTS; AID 1259313, 2017; Tm shift relative to glycine control, % at 25 µM; Glutamate receptor ionotropic, NMDA 3A (GRIN3A) ligand-binding domain; NR3A LBD differential scanning fluorimetry, Tm shift; 0% = protein alone, 100% = glycine-bound protein; 340,000 tested, 2.5% active;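 active means melting temperature shift of at least 10% of the positive control shift, at one fixed dose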
# SKKanGAS inh: S. pyogenes SKKanGAS growth inhibitors in kanamycin, primary screen, streptokinase expression inhibitor project, SKKanGAS strain, BacTiter-Glo luminescence | 6 h | inhibition, % at 7.5 µM | 300,000 tested, 1.3% active;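 active means mean replicate score, as percent of positive control median, at least 50; inconclusive means mean below 50 but one replicate at or above 50; inactive means mean and every replicate below 50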;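 further: strain carries kanamycin resistance gene driven by streptokinase promoter and grows in 40 µg/ml kanamycin; loss of luminescence reflects streptokinase promoter inhibition or plain growth inhibition; 0% = median of DMSO wells and 100% = positive control at its reference dose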
# Active calls of the source: *; u = inconclusive; x = no result shown. Sampled rows, rich in hits. Any-hit rate of the full collection: about 6.9%.
SMILES,MPTP inh,Mdm2 MdmX PPI,CSC inhib,Beta cell apopt,NR3A LBD binder,SKKanGAS inh
CCc1cccc2c(C(=O)COC(=O)c3ccc([N+](=O)[O-])s3)c[nH]c12,2,6,-4,-3,10*,100*
CN(C(=O)c1ccc(NC(=O)Cc2ccc(NC(=O)C3CCCN(C(=O)C4CC4)C3)cc2)cc1)C1CC1 (configuration not stated),0,-13,-8,3,-1,x
O=C(Nc1ccccc1SCC1CSc2nc3ccccc3c(=O)n21)c1ccccc1Cl (configuration not stated),-2,-14,2,11,-3,3
Nc1nonc1-n1nnc(C(=O)N/N=C/c2cccc(O)c2)c1CN1CCCC1,2,17,-1,-1,12*,x
Cc1cc(C)cc(NC(=O)CCn2ccnc2)c1,5,-20,-3,-5,-1,-1
COC(=O)c1ccc(/C=C/c2ccc3cccc(OC(C)=O)c3n2)cc1,2,-124,28,5,0,53*
CCCCN(C)CCNC(=O)c1cc2c(-c3ccccc3F)nn(C)c2s1,-1,30,12,97*,-2,5
CCN(C(=O)CSc1nnnn1-c1ccccc1)C1CCS(=O)(=O)C1 (configuration not stated),-1,-37,-6,-3,5,3
O=C(N/N=C\c1cc(Cl)ccc1O)c1ccc(S(=O)(=O)N2CCCCC2)cc1,13,32,-4,97*,-1,121*
COc1ccc(NC(=O)Nc2cnccn2)cc1,1,-1,2,-2,-8,-8
O=C(NCCCN1CCOCC1)c1ccc(Cl)c([N+](=O)[O-])c1,1,19,-15,-4,1,-5
C[C@]12c3[nH]c4ccccc4c3CCN1C(=O)C(CC(=O)NCCN1CCOCC1)C[C@@H]2C(=O)N1CCOCC1 (some centres not stated),0,-26,-15,-2,0,x
c1cnc(N2CCN(Cc3c[nH]c4ccccc34)CC2)nc1,0,4,-22,106*,0,0
CCc1nnc(NC(=O)c2cccc(S(=O)(=O)N3CCN(C)CC3)c2)s1,-1,x,x,x,x,x
COc1ccc(-n2ncc3c(Nc4cccc(C)c4)ncnc32)cc1,2,-11,-1,-1,29*,14
Cc1ccc(CN2CC(C(=O)Nc3ccc(S(=O)(=O)N4CCCCC4)cc3)CC2=O)cc1 (configuration not stated),0,17,21,-3,-12,-2
COc1ccc(/C=N\NS(=O)(=O)c2ccc(C)cc2)cc1COc1ccccc1[N+](=O)[O-],3,-20,34,2,12*,10
O=C(N/N=C/c1c[nH]c2ccccc12)c1ccc2c(c1)OCCO2,1,-45,35,2,11*,43
COc1cccc(/C=N/NC(=O)c2nnn(-c3nonc3N)c2C(C)C)c1,0,-9,-9,-22,26*,-3
CCC(C)c1ccc(S(=O)(=O)N2CCN3CCCC3C2)cc1 (configuration not stated),0,16,-10,-5,1,1
O=C1CCC(/C=C/c2ccccc2)=NN1Cc1ccc(Cl)c(Cl)c1,2,-16,-11,-17,-10,53*
OCCNc1nc2nonc2nc1NCCO,1,24,-8,-4,-3,-12
COc1ccc(CCNC(=O)CSc2nn(-c3ccccc3)c(=S)s2)cc1OC,2,-25,12,0,19*,-8
O=C(CCCN=C1NS(=O)(=O)c2ccccc21)OCC(=O)c1ccccc1Cl,0,-20,-10,-3,6,-28
Cc1ccc(C)c(S(=O)(=O)Nc2ccc(C(=O)N3CCCCC3)cc2)c1,0,7,-2,-6,14*,0
SMILES,MPTP inh,Mdm2 MdmX PPI,CSC inhib,Beta cell apopt,NR3A LBD binder,SKKanGAS inh
O=S(=O)(c1ccc(F)cc1)N1CCN(CC(O)COCC2CCCO2)CC1 (configuration not stated),0,9,x,x,0,x
CC(C)c1nc(N2CCCC2)c(C#N)c2c1CCCC2,1,14,48,3,0,93*
CN1CCC(N(C)C(=S)Nc2ccc(F)cc2)CC1,-2,5,1,-4,1,5
CCCCc1c(-c2ccccc2OC)ncn1CCc1ccccc1Cl,13,x,x,x,x,x
COc1cc(NC(=O)COC(=O)CCOc2ccc(C)cc2)cc(OC)c1,-1,30,-7,x,-2,x
CC1Sc2ccc(C(=O)NCc3cccc(C(F)(F)F)c3)cc2NC1=O (configuration not stated),2,19,x,6,0,x
FC(F)(F)COc1ccc(-c2nnc(SCc3ccccc3)o2)cn1,1,-4,6,-20,1,-1
CCn1c(=O)c([N+](=O)[O-])c(NCC2CCCO2)c2ccccc21 (configuration not stated),2,38,-10,2,0,0
CCc1cc2c(=O)nc3n(c2s1)Cc1ccccc1/C3=C(/O)c1cccc([N+](=O)[O-])c1,-2,18,4,-2,-1,14
COCCNC(=O)CN(c1ccc(OC)c(OC)c1)S(=O)(=O)c1ccc(C)cc1,-3,18,-16,-3,14*,-2
CC(C)OCCCNC(=O)C1CC(=O)N(CCc2ccccc2)C1 (configuration not stated),3,4,-17,-10,1,0
CCCCNC(=O)C1=C(N)C(C(=O)Nc2ccc(C)c(S(=O)(=O)N3CCCCC3)c2)SC1=Nc1ccc(C)cc1C (configuration not stated),10,8,33,0,24*,25
CC1(C)C2CCC1(C)C(OC(=O)CC(=O)O)C2 (configuration not stated),x,-21,62,2,10*,-6
CCOc1ccc2nc(NC(=O)CSc3ccc(Cl)cc3)sc2c1,19,-24,0,x,10*,14
CN(c1ccccc1)S(=O)(=O)c1ccc(C(=O)Nc2nnc(C3CC3)o2)cc1,1,40,25,-1,-2,10
C[C@H](CO)N1C[C@H](C)[C@@H](CN(C)C(=O)Nc2ccccc2)Oc2c(NC(=O)Nc3ccc(C(F)(F)F)cc3)cccc2C1=O,-2,42,51,15,28*,x
C[C@H]1CN([C@@H](C)CO)C(=O)CCCn2cc(nn2)CO[C@@H]1CN(C)C(=O)Nc1ccc(N2CCCCC2)cc1,0,x,x,x,x,x
CC1(C(=O)NS(=O)(=O)c2ccccc2)CCN1C(=O)CC1CCCC1 (configuration not stated),0,x,x,x,x,x
Cc1nc(C(=O)NC2CCCCC2)sc1C1(C)CC(c2cccc([N+](=O)[O-])c2)=NO1 (configuration not stated),-2,39,16,12,-7,19
O=C(CSc1ncnc2nc[nH]c12)c1ccc(Cl)cc1,1,11,102*,-1,0,-7
